Shown are actives, neighbours in structure and some others; about 2.4% of the full set was active somewhere.
Anthrax LT inh – anthrax lethal toxin internalization inhibition; Cells, anthrax lethal toxin internalization, FRET ratio (460/530); Potency, µM (top dose mostly 40 µM), inactives show top-dose activity change, negative = inhibition, actives largely listed as inhibitors; actives 0.67% (n = 70,000); further: on the % scale 0 is the no-effect control and ±100 the full control effect; nearly all actives have a fitted effect of over 50% in size
AmpC nodet inh – inhibitors of E. coli AmpC beta-lactamase without detergent. P00811. AmpC nitrocefin hydrolysis, absorbance 480 nm, no detergent. Potency, µM (series often up to 28.7 µM), without a hit: top-dose activity change, negative = inhibition. actives 1.8% (n = 71,000); further: % of control where 0% means no effect
Target sequence (P00811 whole entry, looked up): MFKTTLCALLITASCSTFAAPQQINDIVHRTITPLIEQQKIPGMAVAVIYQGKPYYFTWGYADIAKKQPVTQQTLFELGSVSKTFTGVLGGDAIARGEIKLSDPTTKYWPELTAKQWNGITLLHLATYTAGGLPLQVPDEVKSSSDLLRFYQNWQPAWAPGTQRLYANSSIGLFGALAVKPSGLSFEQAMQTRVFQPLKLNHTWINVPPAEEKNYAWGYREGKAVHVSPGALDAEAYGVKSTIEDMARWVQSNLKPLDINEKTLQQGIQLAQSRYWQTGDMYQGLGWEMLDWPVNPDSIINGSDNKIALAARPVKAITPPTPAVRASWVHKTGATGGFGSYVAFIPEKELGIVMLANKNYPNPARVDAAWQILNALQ
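AmpC in 20 mM phosphate buffer pH 7.0 was preincubated 15 min at room temperature with compounds. Nitrocefin (800 uM stock) was then added and hydrolysis followed at 480 nm every 20 s for 4 min.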
AmpC det inh – inhibitors of E. coli AmpC beta-lactamase with detergent; purified AmpC, nitrocefin hydrolysis with detergent; actives 0.09% (n = 71,000); P00811; Potency, µM (series often up to 28.7 µM), for inactives: top-dose activity change, negative = inhibition; AID 584; active means well fitted curve in the direction sought with a large enough effect; inconclusive means small, poorly fitted or top-dose-only effect; further: on the % scale 0 is the no-effect control and ±100 the full control effect
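E. coli AmpC (5.3 nM) in 20 mM phosphate pH 7.0 with 0.01% Triton X-100, preincubated 15 min RT with compound; nitrocefin (2 uL of 800 uM stock) hydrolysis followed by 480 nm absorbance every 20 s over 4 min.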
SmPrx2 inh – Schistosoma mansoni Prx2 inhibition | AID 448 | S. mansoni Prx2 activity coupled to TGR/GSH (TGR is thioredoxin glutathione reductase), NADPH fluorescence loss, qHTS | Potency, µM | actives 0.07% (n = 65,000)
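Activity is read as the drop in NADPH fluorescence (365/450 nm), recorded every 30 sec for 8 min after H2O2 addition. Prx2 is coupled to TGR-driven NADPH oxidation through glutathione, in phosphate buffer pH 7.4.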
The depositor's hits bear a star; ? = inconclusive; · = no result shown; [ ] = dose if it differs, or a comment. Unless noted, the call rests on the fitted dose curve. Potency means the concentration at half of the fitted maximal effect.

SMILES	Anthrax LT inh	AmpC nodet inh	AmpC det inh	SmPrx2 inh
Cc1ccc(-n2c(Cc3cccn3C)nnc2SCC(=O)N2CCc3ccccc32)cc1	0%	136%	-5%	>57
Cc1cc(C(=O)CSc2nnc(-c3cccc(F)c3)n2N)c(C)n1Cc1ccc2c(c1)OCO2	-14%	16µM*[single pt active]	9%	>57
CS(=O)(=O)N1CCc2cc(-c3csc(NC(=O)Cc4cccs4)n3)ccc21	13µM*	?	1%	>57
C[C@H](NC(=O)Nc1cccc(C(F)(F)F)c1)C(=O)O	·	1%	0%	>57
CCOC(=O)CN1C(=O)C(O)=C(C(C)=O)C1c1ccccc1 (stereo not drawn)	·	1%	-2%	>57
CCOc1ccc(-c2cnc(SCC(N)=O)nc2N)cc1	4%	13%	-1%	>57
COc1ccccc1Cc1nc(-c2ccc(Br)o2)no1	?	4µM*[single pt active]	10%	>57
COC(=O)C1=C(N)Oc2cc(C)n(Cc3ccncc3)c(=O)c2C1c1cccnc1 (stereo not drawn)	?	-12%	-6%	>57
O=C(CSc1nnnn1-c1ccccc1)Nc1nsc(-c2ccccc2)n1	-24%	-15%	-2%	>57
CC1=C(C(=O)OC(C)C)C(c2ccncc2)n2ncnc2N1 (stereo not drawn)	?	-1%	-3%	>57
O=C(CSCc1ccc(Cl)cc1)c1ccco1	-20%	10µM*[single pt active]	17%	>57
Cc1cc(/C=N/n2cnnc2)c(C)n1-c1cccc(Cl)c1	12%	52%	-3%	·
COc1ccc(OC)c(NC2c3ccccc3C(=O)N2Cc2ccc3c(c2)OCO3)c1 (stereo not drawn)	?	4µM*[single pt active]	15%	>57
CC(C)C[C@H](N)c1nnc(S(=O)(=O)Cc2cccc(F)c2)o1	?	?	2.5µM*	>57
N#CC(=C1CCCC1)c1nc(-c2ccccc2O)cs1	-20%	6.3µM*	2%	>57
CN1CCN(C(=O)C(Cc2ccccc2)NS(=O)(=O)c2ccc3c(c2)CCC(=O)N3)CC1 (stereo not drawn)	3%	4µM*[single pt active]	7%	>57
Cc1ccc(S(=O)(=O)N2CCCC2C(=O)Nc2ccc(O)cc2)cc1 (stereo not drawn)	-1%	-7%	12%	>57
COc1ccc(Nc2nc(N3CCCC3)nc3ccccc23)c(OC)c1	13µM*	54%	-1%	>57
Cc1cc(C)n(CCc2nc(-c3cc4ccccc4o3)cs2)n1	25µM*	101%	-3%	>57
O=C(Cn1ncc2c(=O)oc3ccccc3c21)N1CCc2ccccc2C1	-11%	4µM*[single pt active]	12%	>57
O=C(c1cc(C2CC2)on1)N1CCN(C(c2ccccc2)c2ccccc2)CC1	17%	-3%	8%	>57
COC(=O)[C@H](Cc1ccccc1)NC(=O)NCc1ccc(S(N)(=O)=O)cc1	?	5%	-5%	>57
Cc1cc(NC(=O)c2ccc3nc(C)sc3c2)no1	-2%	-4%	4%	>57
CCCN(CCC)CCNC(=O)c1cc2c(=O)n(C)c3ccccc3c2n1C	4µM*	30%	13%	>57
CC1CCC(NC(=O)c2cc3c(=O)n(C)c4ccccc4c3n2C)CC1 (stereo not drawn)	-18%	4µM*[single pt active]	18%	>57
SMILES	Anthrax LT inh	AmpC nodet inh	AmpC det inh	SmPrx2 inh
O=C(COc1cccc(-n2cnnn2)c1)N1CCOCC1	?	-12%	-1%	>57
CC(=O)C1=C(C)Nc2ncnn2C1c1cccc(OCc2ccccc2)c1 (stereo not drawn)	6%	4µM*[single pt active]	12%	>57
CCc1ccc(-c2ccc(C(=O)O)cc2)nc1	-11%	6%	14%	>57
CCOC(=O)Cc1csc(-n2sc3ccccc3c2=O)n1	3.2µM*	6%	9%	>57
CCOc1ccc(OCC)c(NC(=O)CN2CCN(c3cccc(C)c3)C(C)C2)c1 (stereo not drawn)	-7%	66%	0%	>57
CC(C)N(Cc1nc2ccccc2[nH]1)C(C)C	-10%	4µM*[single pt active]	9%	>57
O=C(NCCN1C(=O)C2C3C=CC(C3)C2C1=O)N1CCOCC1 (stereo not drawn)	-7%	4µM*[single pt active]	12%	>57
Cc1ccc(S(=O)(=O)C2(C(=O)Nc3cccnc3)CC2)cc1	-9%	4µM*[single pt active]	14%	>57
Cc1cnc(CNc2ncnc3ccc(-c4ccccc4Cl)cc23)cn1	?	130%	6%	>57
CCOC(=O)C(C(=O)OCC)c1cc(Br)c2noc3c2c1C(=O)c1ccccc1-3	?	-4%	3%	0.53*
CC(=O)N1C(=O)N(C)C2C1N(C)C(=O)N2C(C)=O (stereo not drawn)	-12%	-8%	1%	>57
Cn1nc(-c2ccc(Cl)cc2)c2cc(C(=O)N3CCCC3)sc21	?	42%	11%	>57
O=C(CCCn1c(=O)[nH]c2ccccc2c1=O)NC1CCCCCC1	-4%	13%	3%	>57
Fc1ccccc1N1CCN(CCCNc2ccc3nncn3n2)CC1	-14%	4µM*[single pt active]	15%	>57
c1ccc(N2CCN(c3ncnc4c3oc3ccccc34)CC2)cc1	16µM*	12%	0%	>57
CCOC(=O)CSCc1c(C#N)c2ccccc2n1C	15%	16%	-3%	>57
CCOc1ccc(C2CC(c3ccc(F)cc3)n3ncnc3N2)cc1 (stereo not drawn)	-13%	4µM*[single pt active]	12%	>57
COc1ccc(S(=O)(=O)Cc2ccc(C(=O)N3CCN(c4ccccn4)CC3)o2)cc1	-14%	4µM*[single pt active]	11%	>57
COCCCNC(=O)CCn1c(=O)c2ccccc2n(CC(=O)Nc2ccccc2C)c1=O	-3%	5%	9%	>57
COc1ccc(S(=O)(=O)Cc2ccc(C(=O)N3CCCC3)o2)cc1	0%	3.2µM*[single pt active]	9%	>57
CN(C)CC(C(=O)c1ccccc1)c1ccccc1 (stereo not drawn)	10µM*	-19%	-3%	>57
c1ccc(-c2nnc(N3CCN(c4ccccn4)CC3)c3ccccc23)cc1	10µM*	39%	-4%	>57
COc1cc(-c2nc(-c3cccc(C)c3)no2)cc(OC)c1OC	?	68%	-1%	·
CC1CC(C)CN(C(=O)COC(=O)CNS(=O)(=O)/C=C/c2ccccc2)C1 (stereo not drawn)	13%	47%	-6%	>57
Cc1cc(NC(=O)c2cc(-c3ccccn3)nc3ccccc23)no1	?	18%	-5%	>57
CCOC1(OCC)N=C(N)C2(C#N)C(c3ccc(NC(C)=O)cc3)C12C#N (stereo not drawn)	?	5%	0%	>57
